Rows were chosen to be rich in hits. Some 7.9% of all compounds tested hit in one or more screens of this group.
LASV entry inh: Lassa virus entry inhibition. Lassa virus pseudotype entry inhibition, cell reporter. Potency, µM (titrated, usually from 37.9 µM), for inactives: at the highest dose activity change, negative = inhibition, actives largely listed as inhibitors. 300,000 compounds, 1.2% hits. AID 540256; calls by dose curve; tested in HEK293 cells; note: potency is the fitted concentration of half-maximal effect; nearly all actives have a fitted effect of over 50% in size
HCMV antiviral: blocks human cytomegalovirus replication. 410,000 compounds, 4.5% hits. HFF cells, HCMV-luciferase reporter, 72 h; hits give low values. activity change, negative = inhibition, % at 57.5 µM; in the data active = activity change below about -60%; inconclusive = no clear call, values can overlap the other calls; inactive = above about -39%
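Inhibition of viral replication was scored as loss of reporter luminescence in HFFs infected with HCMV-luciferase (MOI 1 PFU/cell) for 72 h; compounds tested at 2 doses, normalized to buffer and Salinomycin controls.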
HCV inh: blocks hepatitis C virus | Huh7.5.1 HCVcc-Cre infection, luciferase reporter, 44 h | Potency, µM (highest dose often 41.8 µM), for inactives: at the highest dose activity change, negative = inhibition, usual class: inhibitors | 340,000 compounds, 3.4% hits | AID 651820; active = well fitted inhibition curve with a large enough effect; inconclusive = small, poorly fitted or top-dose-only effect, or another doubt; inactive = no such curve, though single readings can be large or run the other way; note: potency is the fitted concentration of half-maximal effect
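A cell-based infection assay in which seeded cells (1,000 per well) receive test compound after 4 h, are inoculated with HCVcc-Cre at approximately 0.5 moi, and are incubated 44 h before luminescence detection.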
FMDV antiviral: foot and mouth disease virus antiviral activity; FMDV antiviral cell-based qHTS; Potency, µM (top dose mostly 57.9 µM), for the others: top-dose activity change, negative = inhibition, usual class: inhibitors; 410,000 compounds, 1.2% hits; AID 1159524; calls by dose curve; tested in HEK293T cells; note: read-out not given here; potency is the fitted concentration of half-maximal effect; nearly all actives have a fitted effect of over 45% in size
MARV entry inh: blocks Marburg virus binding to or entry into cells. Marburg virus pseudotyped entry inhibition, cell reporter. Potency, µM (top dose mostly 37.8 µM), inactives show at the top dose activity change, negative = inhibition, actives largely listed as inhibitors. 300,000 compounds, 1.8% hits. AID 540276; calls by dose curve; tested in HEK293 cells; note: potency is the fitted concentration of half-maximal effect
An asterisk follows results filed as active; ? = inconclusive; . = no result given; ! = a repeat was not active; [ ] = another dose, or the depositor's remark. % is set by controls: 0 for no effect and ±100 for the full control effect.

SMILES	LASV entry inh	HCMV antiviral	HCV inh	FMDV antiviral	MARV entry inh
CCN(c1ccccc1)S(=O)(=O)c1ccc(C(=O)NC2CCN(Cc3ccccc3)CC2)cc1	?	.	?	?	0.708µM*
O=c1oc2ccc(Br)cc2cc1-c1csc(-c2ccccc2)n1	?	1.7	.	-6.7%	.
CC(=O)OC[C@H]1O[C@H](C#CC(C)(C)C)C=C[C@H]1OC(C)=O	.	.	.	.	16.1%[14.2 µM]
CC(=O)N1CCc2c(sc(NC(=O)c3ccc([N+](=O)[O-])o3)c2C(N)=O)C1	.	-101.0*	.	-2.0%	.
CC1CCN(c2ccc3c(c2)S(=O)(=O)c2cccc(C(=O)NC4CC4)c2C3=O)CC1	.	-61.6*	-8.1%	21.1%	.
O=C(NCCc1ccccc1)c1cccc(S(=O)(=O)N2CCCCC2)c1	-34.0%	-33.4	-18.3%	13.2%	?
COc1ccc(C(=O)n2cc(C(=O)c3cc(C)ccc3O)cn2)cc1OC	11.2%	-2.2	?	?	-6.5%
COc1ccc(NC(=O)CN2CCCC2c2cccs2)cc1S(=O)(=O)N1CCCCC1 (stereo not given)	.	?	?	39.8µM*	.
O=C(Cn1cnc2cc([N+](=O)[O-])ccc2c1=O)Nc1cccc(S(=O)(=O)N2CCCCC2)c1	.	?	5.62µM*	?	.
O=C1[C@H]2[C@H]3[C@H](O)[C@H](O)C/C(=N\OCc4ccccc4)[C@@H]3CC[C@H]2C(=O)N1C1CCCCC1	.	.	.	.	-13.6%[14.2 µM]
O=C(Cc1ccccc1)NNC(=O)Nc1cccc(Cl)c1	-17.9%	-38.8	16.8%	38.9%	-10.1%
Cc1ncc(S(=O)(=O)c2ccccc2)c(-c2ccccc2)n1	2.0%	-17.8	16.4%	-17.6%	-17.9%
CCOC(=O)c1cn(-c2ccccc2)nc1-c1ccncc1	18.3%	-17.2	10µM*	-24.0%	-19.0%
CC(C)(C)OC(=O)N1CCC(CC2CC(c3ccc(Cl)cc3)=NO2)(C(=O)NCC2CCCCC2)CC1 (stereo not given)	.	69.4	21.0%	-19.7%	.
CN1OC[C@@H]2CN[C@H](c3ccc(-c4cc5ccccc5o4)cc3)C[C@@H]21	.	.	.	0.355µM*	.
O=S(=O)(NCc1ccccc1)c1ccc(S(=O)(=O)N(Cc2ccccn2)Cc2ccco2)cc1	-8.7%	51.0	-11.8%	.	12.3%
COc1nccc(-c2c(-c3ccc(F)cc3)ncn2C2CCC(O)CC2)n1 (stereo not given)	.	.	.	-20.4%	.
CCn1c(=N)n(CC(O)COc2cccc(C)c2)c2ccccc21 (stereo not given)	0.4%	10.2	?	?	?
CC(C)c1ccc(C(C(=O)NC2CCCCC2)N(C(=O)c2csnn2)C2CC2)cc1 (stereo not given)	-1.3%[46.1 µM]	-27.4	21.5%	5.8%	6.31µM*
COc1ccc(S(=O)(=O)n2nc(-c3cc(OC)c(OC)c(OC)c3)cc2N)cc1OC	.	105.9	?	0.0%	.
Cc1ccc(-n2nnnc2SCC(=O)N2CCc3ccccc3C2)c(C)c1	-50.0%[14.3 µM]	-3.6	12.6µM*	-2.3%	5.9%
O=C1C(=O)N(CCN2CCOCC2)[C@@H](c2ccccn2)/C1=C(\O)c1ccccc1	.	.	.	.	23.2%
Cc1ccc(N2C(=O)c3[nH]nc(-c4ccc(Cl)cc4)c3C2c2ccc(F)cc2)cc1 (stereo not given)	?	-105.4*	.	?	?
COc1ccccc1NC(=O)CN(C)S(=O)(=O)c1cc(C)ccc1OC	-2.8%	-15.6	-7.9%	-2.0%	1.0%
N#Cc1ccc(Sc2nc3ccccc3[nH]2)cc1C#N	-25.5%	-76.9*	-5.0%	-23.8%	?
SMILES	LASV entry inh	HCMV antiviral	HCV inh	FMDV antiviral	MARV entry inh
CC(C)NCC(O)COc1cccc2ccccc12 (stereo not given)	-7.6%	30.9	-15.1%	-23.5%	0.794µM*!
COc1ccccc1-c1ccnc(-n2ncc(C(=O)NCc3cccnc3)c2C)n1	.	.	.	8.9%	.
C[C@]12c3[nH]c4ccc(Cl)cc4c3CCN1C(=O)[C@@H](CC(=O)NCc1cccc(C(F)(F)F)c1)C[C@@H]2C(=O)N1CCOCC1	.	-14.6	7.08µM*	-42.7%	.
CC(=O)c1cccc(S(=O)(=O)Nc2cccc(S(=O)(=O)NC3=NCCC3)c2)c1	-2.2%	-84.2*	7.2%	50.6%	35.6%
CS(=O)(=O)Nc1cccc(NC(=O)c2ccc(-n3ccnc3)c3ccoc23)c1	.	-63.1*	.	-8.1%	.
N#Cc1ccccc1CSc1nnc(-c2ccccc2)o1	1.3%[46.1 µM]	101.4	.	38.8%	?
CCOc1ccccc1N(CC(=O)Nc1c(C)n(C)n(-c2ccccc2)c1=O)S(=O)(=O)c1ccccc1	.	-77.7*	9.2%	10.8%	.
CSc1nnc(NC(=O)c2cc(=O)c3cc(C)c(C)cc3o2)s1	?	1.2	.	-20.0%	3.2%[46.1 µM]

Compound activity from PubChem BioAssay.
